Here are results for 27 molecules from PubChem BioAssay (Tox21).

Values joined by “and” are separate entries in the source; they are usually repeats but may differ in a detail not shown here. Equal values may be shown once. Records with an inconclusive call do not appear. The source holds several records for some structures; these can differ, active in one and inactive in another. Active and inactive are the calls of the source. Unless noted, calls follow the shape of the full dose curve.

Assay [1] can be described thus: qHTS assay to identify small molecule agonists of the vitamin D receptor (VDR) signaling pathway - cell viability counter screen (AID 743224; active = well fitted curve in the direction sought with a large enough effect in the repeat runs; an effect the other way counts as inactive or inconclusive; also: nearly all actives have a fitted effect of over 50% in size; also: potency is read from the fitted curve at half-maximal effect). The essentials:
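VDR-bla cell line, quantitative HTS format; 16 h compound incubation (37C, 5% CO2); ATP-based CellTiter-Glo luminescence measured in the reporter assay wells.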

Assay [2] in a line: qHTS assay to identify small molecule antagonists of the vitamin D receptor (VDR) signaling pathway - cell viability counter screen (AID 743225; active = well fitted curve in the direction sought with a large enough effect in the repeat runs; an effect the other way counts as inactive or inconclusive; also: % is scaled to controls: 0 for no effect and ±100 for the full control effect; nearly all actives have a fitted effect of over 50% in size). The essentials: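 VDR-bla HEK 293T cells, 4 h pre-incubation at 37C, then compound plus 1-alpha,25-dihydroxyvitamin D3 (3 nM final) for 16 h. After the beta-lactamase FRET read, CellTiter-Glo was added to the same wells; luminescence after 30 min at room temperature.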

Assay [3] is described as follows: qHTS assay to identify small molecule agonists of the NFkB signaling pathway (AID 1159509; active = well fitted curve in the direction sought with a large enough effect in the signal ratio in the repeat runs, not every such curve was filed as active; the % refers to the signal ratio; also: series mostly up to about 61 µM; % is scaled to controls: 0 for no effect and ±100 for the full control effect). The essentials:
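After overnight attachment, reporter cells received test compounds, DMSO or positive controls and were incubated 5 hr at 37 C. FRET substrate was then added for 1.5 hr at room temperature before dual-emission fluorescence reading.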

The nature of assay [4]: qHTS assay to identify small molecule agonists of the NFkB signaling pathway - cell viability counter screen (AID 1159515). Also: series mostly up to about 61 µM; % is scaled to controls: 0 for no effect and ±100 for the full control effect; nearly all actives have a fitted effect of over 55% in size. The essentials:
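Viability in NFkB-bla ME-180 cells was measured by CellTiter-Glo luminescence, 30 min room temperature, in wells already treated 5 hr with compounds and read for reporter FRET.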

Assay [5] can be described thus: qHTS assay to identify small molecule agonists of the endoplasmic reticulum stress response signaling pathway (AID 1159516; active = well fitted activation curve with a large enough effect in the signal ratio in the repeat runs, not every such curve was filed as active; the % refers to the signal ratio; also: % is scaled to controls: 0 for no effect and ±100 for the full control effect). The essentials:
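ER stress element reporter (bla) in HeLa. 1,500 cells/well, overnight attachment; 5 hr compound; 2 hr RT substrate; dual-emission fluorescence.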

Assay [6] can be described thus: qHTS assay to identify small molecule agonists of the endoplasmic reticulum stress response signaling pathway - cell viability counter screen (AID 1159517).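 Also: HeLa cells carrying an ER stress response element beta-lactamase reporter; series mostly up to about 61 µM; % is scaled to controls: 0 for no effect and ±100 for the full control effect; nearly all actives have a fitted effect of over 50% in size.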 The essentials: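 Counter-screen wells were identical to the reporter wells. Cells were plated at 1,500 per well and dosed for 5 hr, then read for luminescence 30 min after CellTiter-Glo addition.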
Assay [7] is described as follows: qHTS assay to identify small molecule antagonists of the retinoid-related orphan receptor gamma (ROR-gamma) signaling pathway - cell viability counter screen (AID 1159520; active = well fitted curve in the direction sought with a large enough effect in the repeat runs; an effect the other way counts as inactive or inconclusive; also: % is scaled to controls: 0 for no effect and ±100 for the full control effect; nearly all actives have a fitted effect of over 50% in size). The essentials: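 Tet-on ROR gamma CHO cells were given compounds for 2 hr, then doxycycline hyclate at 1 uM final, and incubated 16 hr at 37 C. Viability was measured as ATP content by CellTiter-Glo luminescence.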

A short description of assay [8]: qHTS assay to identify small molecule agonists of the AP-1 signaling pathway - cell viability counter screen (AID 1159525). Also: nearly all actives have a fitted effect of over 55% in size. The essentials: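 AP-1-bla ME-180 cells in Opti-MEM with 0.5% dialyzed FBS, compound exposure 5 h at 37 C in 15-point titration. Viability read in the same wells as ATP content by CellTiter-Glo luminescence, normalised to tetra-n-octylammonium bromide and DMSO controls.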

The nature of assay [9]: qHTS assay to identify small molecule agonists of the AP-1 signaling pathway (AID 1159526). Also: % is scaled to controls: 0 for no effect and ±100 for the full control effect.
For assay [10], the target named is Nuclear receptor ROR-gamma (Homo sapiens) (UniProt P51449). The assay is described as follows: qHTS assay to identify small molecule antagonists of the retinoid-related orphan receptor gamma (ROR-gamma) signaling pathway (AID 1159521; active = well fitted curve in the direction sought with a large enough effect in the repeat runs; an effect the other way counts as inactive or inconclusive). The essentials:
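Tet-on RORγ CHO cells carrying a ROR response element–luciferase reporter were pretreated with compounds for 2 h, then induced with 1 uM (final) doxycycline hyclate for 16 h at 37 C. Antagonism was read as decreased ONE-Glo luminescence.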

Regarding `CCCCC(CC)COC(=O)C(C#N)=C(c1ccccc1)c1ccccc1` (stereo not drawn), the Potency result in assay [1], in assay [7] and in [8] was “inactive” throughout. The result in [2], in assay [3], in [4], in assay [5], in assay [6] and in [9] was inactive.

Consider `CCCCCCCCCCCCCCO`, for which the Potency result in [1], in assay [7] and in assay [8] was “inactive” throughout. The result in assay [2], in assay [3], in assay [4], in assay [5], in [6] and in assay [9] was inactive.

As for `N[C@@H](Cc1cc(I)c(Oc2cc(I)c(O)c(I)c2)c(I)c1)C(=O)O`, the Potency entry in [1], in assay [7] and in assay [8] was “inactive” in each case. Also, the molecule was classed as inactive in assay [2], in assay [3], in [4], in [5], in assay [6] and in assay [9].

Take `O=C(Oc1ccccc1)c1ccccc1`: the Potency result in assay [1], in [7], in assay [10] and in assay [8] was “inactive” throughout. The result in assay [2], in [3], in assay [4], in assay [5], in assay [6] and in assay [9] was inactive.

In the case of `CCc1ccc(CCOc2ccc(CC3SC(=O)NC3=O)cc2)nc1` (stereo not drawn), the Potency result in [1], in assay [7] and in assay [8] was “inactive” each time. The molecule was classed as inactive in assay [2], in assay [3], in assay [4], in [5], in assay [6] and in assay [9].

For the molecule `CCCCCCCCC/C=C/CC1CC(=O)OC1=O` (stereo not drawn), the Potency result in assay [1], in assay [7] and in [8] was “inactive” in each case. Besides, the call in [2], in assay [3], in assay [4], in assay [5], in assay [6] and in [9] was inactive.

In the case of `O=C(O)c1ccc2c(c1)C(=O)OC2=O`, the Potency result in assay [1], in assay [7] and in [8] was “inactive” in each case. Also, the result in assay [2], in assay [3], in assay [4], in assay [5], in assay [6] and in assay [9] was inactive.

Turning to `CC(C)(N)CO`, the Potency entry in [1], in assay [7], in [10] and in assay [8] was “inactive” each time. Also, the call in [2], in assay [3], in assay [4], in assay [5], in assay [6] and in assay [9] was inactive.

Turning to `CC(C)CC(=O)CC(C)C`, the Potency entry in assay [1], in assay [7], in [10] and in [8] was “inactive” in each case. Further, the result in [2], in [3], in assay [4], in assay [5], in assay [6] and in [9] was inactive.

As for `c1ccc2c(c1)ccc1ccccc12`, the Potency result in [1], in assay [7], in assay [10] and in assay [8] was “inactive” throughout. For the same molecule, the molecule was called inactive in assay [2], in assay [3], in assay [4], in [5], in [6] and in assay [9].

Regarding `CC(=O)CC(=O)Nc1ccccc1`, the Potency result in assay [1], in [7] and in [8] was “inactive” each time. The molecule was called inactive in [2], in assay [3], in assay [4], in [5], in assay [6] and in assay [9].

With `CC(=O)Nc1ccccc1`, the Potency entry in assay [1], in assay [7] and in assay [8] was “inactive” each time. Also, the result in assay [2], in [3], in [4], in assay [5], in assay [6] and in assay [9] was inactive.

`CCCCCOC(C)=O`: the Potency result in [1] is “inactive and 49 µM (active)”. Further, the molecule was classed as inactive in [2], in assay [3], in [4], in assay [5], in assay [6] and in [9]. The Potency result in [7] and in assay [8] was “inactive” throughout.

Turning to `Cc1ccc(S(N)(=O)=O)cc1`, the Potency result in assay [1], in assay [7] and in [8] was “inactive” throughout. In addition, the molecule was classed as inactive in assay [2], in assay [3], in assay [4], in assay [5], in assay [6] and in [9].

For the molecule `O=S(=O)(O)c1ccc2ccccc2c1`, the Potency result in assay [1], in [7] and in assay [8] was “inactive” in each case. The outcome in assay [2], in assay [3], in [4], in assay [5], in assay [6] and in assay [9] was inactive.

Consider `Cc1ccc2oc(=O)ccc2c1`, for which the Potency entry in [1], in assay [7] and in [8] was “inactive” in each case. Also, the outcome in [2], in assay [3], in [4], in assay [5], in [6] and in [9] was inactive.

Consider `CCCCC(CC)COC(=O)CS` (stereo not drawn), for which the Potency entry in assay [1], in [7] and in assay [8] was “inactive” each time. Besides, the molecule was classed as inactive in [2], in [3], in [4], in assay [5], in assay [6] and in assay [9].

Regarding `Nc1ccccc1[N+](=O)[O-]`, the Potency result in assay [1], in assay [7], in assay [10] and in assay [8] was “inactive” in each case. For the same molecule, the outcome in assay [2], in [3], in [4], in assay [5], in assay [6] and in [9] was inactive.

Turning to `CCCCCC1=CCCC1=O`, the Potency entry in assay [1], in assay [7] and in [8] was “inactive” throughout. For the same molecule, the call in assay [2], in [3], in [4], in assay [5], in assay [6] and in assay [9] was inactive.

As to `O=C(O)CC(C(=O)O)C(CC(=O)O)C(=O)O` (stereo not drawn), the Potency result in assay [1], in assay [7] and in [8] was “inactive” in each case. Further, the call in [2], in assay [3], in assay [4], in assay [5], in [6] and in assay [9] was inactive.

With `COc1cc(Cc2cnc(N)nc2N)cc(OC)c1OC`, the Potency entry in [1], in [7] and in assay [8] was “inactive” in each case. The call in [2], in assay [3], in assay [4], in assay [5], in assay [6] and in [9] was inactive.

Turning to `CCCCCCOCCO`, the Potency entry in assay [1], in assay [7] and in [8] was “inactive” in each case. In addition, the molecule was classed as inactive in [2], in assay [3], in assay [4], in [5], in assay [6] and in assay [9].

In the case of `CN(C)CCC(c1ccc(Cl)cc1)c1ccccn1` (stereo not drawn), the Potency result in assay [1], in assay [7] and in [8] was “inactive” in each case. In addition, the molecule was classed as inactive in assay [2], in [3], in [4], in [5] and in assay [6].

For `Cc1ccc(N(C)C)cc1`, the Potency result in assay [1], in assay [7] and in [8] was “inactive” in each case. Also, the call in [2], in assay [3], in [4], in assay [5], in [6] and in assay [9] was inactive.

Take `CC(=O)CC(=O)Nc1ccccc1C`: the Potency entry in [1], in [7] and in assay [8] was “inactive” in each case. Moreover, the molecule was called inactive in assay [2], in assay [3], in [4], in assay [5], in [6] and in assay [9].

As for `CCN(CC)CCCC(C)Nc1ccnc2cc(Cl)ccc12` (stereo not drawn), in [1], the Potency entry was “inactive”. The molecule was classed as inactive in [2], in assay [3], in [4], in assay [5] and in assay [6]. Moreover, in assay [7], the activity, negative = cytotoxicity is -1.33% [at 8.39 µM] (inactive) and 0.877% [at 19 µM] (inactive). Besides, the activity change, negative = inhibition in assay [10] is 0.0918% [at 8.39 µM] (inactive) and -4.56% [at 19 µM] (inactive). Besides, in assay [8], the viability change, negative = cytotoxic was 0.716% [at 6.97 µM] (inactive) and 1.22% [at 15.8 µM] (inactive). Also, the activation in assay [9] was 0.84% [at 6.97 µM] (inactive) and -1.42% [at 15.8 µM] (inactive).

As to `CN(C)CCC(c1ccccc1)c1ccccn1` (stereo not drawn), the Potency result in assay [1], in [7] and in assay [8] was “inactive” each time. Besides, the outcome in [2], in assay [3], in [4], in [5], in assay [6] and in [9] was inactive.
